{"source": "PubChem BioAssay (NCI)", "note": "Compounds without any hit were thinned out: in the full panel of roughly 83,000, 20% have a hit.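 In brief: 96-well plates, 48 h treatment, single concentration, percent growth endpoint.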 Active and inactive are the calls of the source. The calls were made as follows: active = growth percent below 10; inactive = the rest."}
{"system": "SK-OV-3 ovarian", "experiment": "NCI-60 one-dose screen, 48 h (100 = growth as untreated, 0 = no growth, -100 = all killed)", "conditions": "10 µM unless noted"}
{"smiles": "COc1ccc(O)c(-c2cc(-c3ccccc3)c(C#N)c(=O)[nH]2)c1", "growth": "92.6% (inactive)"}
{"smiles": "CN(C)c1ccc(/C=C2\\C=C(c3ccccc3)N(CCc3ccccc3)C2=O)cc1", "growth": "60.9% (inactive)"}
{"smiles": "O=c1oc2ccc(Cl)cc2cc1-c1cs/c(=N/N=C\\c2ccc(Cl)cc2)n1/N=C/c1ccc(Cl)cc1", "growth": "111% (inactive)"}
{"smiles": "O=C1c2ccccc2C2(c3ccc(O)cc3)c3ccccc3Oc3cccc1c32", "note": "(centres undefined)", "growth": "25.7% (inactive)"}
{"smiles": "c1ccc([P+](CCCc2n(Cc3ccc4ccccc4c3)c3ccccc3[n+]2Cc2ccc3ccccc3c2)(c2ccccc2)c2ccccc2)cc1", "growth": "84.5% (inactive)"}
{"smiles": "C/C(Cc1ccc(Cl)cc1)=C(/c1ccc(Cl)cc1)c1ccc(OCCN(C)C)cc1", "growth": "110% (inactive)"}
{"smiles": "COc1cc2c(cc1OC)-c1ccc3cc4c(cc3c1N(CCCN1CCCCC1)C2)OCO4", "growth": "75.7% (inactive)"}
{"smiles": "COc1ccc(C(=O)/C=C/c2cc3c(c(OC)c2)OCC(=O)N3)cc1", "growth": "103% (inactive)"}
{"smiles": "Cn1nnnc1-c1ccc(N)cc1", "growth": "95.8% (inactive)"}
{"smiles": "CCCCNCC(=O)Nc1ccc(C(=O)OCC)cc1", "growth": "105% (inactive)"}
{"smiles": "CCCCCOC(=O)c1ccc(NC(=O)CNCC(C)C)cc1", "growth": "95.4% (inactive)"}
{"smiles": "Cc1nc(Nc2cccc(NC(=O)Nc3ccc(Cl)cc3)c2)c2ccccc2n1", "growth": "97.8% (inactive)"}
{"smiles": "C=C(Cl)COC(=O)C(C)(C)O", "growth": "97.2% (inactive)"}
{"smiles": "CCNCCNc1cc(-c2ccc(Cl)cc2)c(C#N)c2nc3ccccc3n12", "growth": "31.5% (inactive)"}
{"smiles": "O=C1NCC(=O)N(Cc2ccco2)[C@H]1Cc1ccccc1", "growth": "96.7% (inactive)"}
{"smiles": "Cc1ccc(NC(=O)C(Cl)Cl)cc1", "growth": "105% (inactive)"}
{"smiles": "CCOc1cccnc1/C=N/NC(N)=S", "growth": "42.7% (inactive)"}
{"smiles": "O=C(c1ccccc1)c1ccc(Cl)c([N+](=O)[O-])c1", "growth": "108% (inactive)"}
{"smiles": "CCN(CC)CC(=O)Nc1cccc(C(=O)OC(C)C)c1", "growth": "101% (inactive)"}
{"smiles": "CCOC(=O)C(O)C(O)(c1ccccc1)c1ccccc1", "note": "(centres undefined)", "growth": "97% (inactive)"}
{"smiles": "C[C@@H]1C(=O)N(C[C@@H](Cc2ccccc2)NC(=O)OCc2ccccc2)[C@]1(Cc1ccccc1)C(=O)OCc1ccccc1", "growth": "54.5% (inactive)"}
{"smiles": "CC1(C)N=C(N)N=C(N)N1c1cccc(CN)c1", "growth": "101% (inactive)"}
{"smiles": "CC(c1ccc(-n2cccn2)cc1)c1cnc(N2CCc3ccc(C(N)=O)cc3C2)s1", "note": "(centres undefined)", "growth": "68.6% (inactive)"}
{"smiles": "COc1ccc(OC)c(Nc2nc3nonc3nc2Nc2cccc(Br)c2)c1", "growth": "3.28% (active)"}
{"smiles": "N#Cc1c(N)nc2c(nnn2-c2cccc(Br)c2)c1N", "growth": "101% (inactive)"}
{"smiles": "[2H]c1nc(Nc2ncc(F)c(-c3cc(F)c4nc(C)n(C(C)C)c4c3)n2)c([2H])c([2H])c1CN1CCN(C([2H])([2H])C([2H])([2H])[2H])CC1", "growth": "18.8% (inactive)"}
{"smiles": "Cc1c(C(=O)O)nnn1-c1nccs1", "growth": "90.8% (inactive)"}
{"smiles": "CCNCCNc1cc(-c2ccc(C(=O)OC)cc2)c(C#N)c2nc3ccccc3n12", "growth": "81.7% (inactive)"}
{"smiles": "CO[C@H]1/C=C/O[C@@]2(C)Oc3c(C)c(O)c4c(c3C2=O)C(=O)C(/C=N/N(c2ccccc2)c2ccccc2)=C(NC(=O)/C(C)=C\\C=C\\[C@H](C)[C@H](O)[C@@H](C)[C@@H](O)[C@@H](C)[C@H](OC(C)=O)[C@@H]1C)C4=O", "growth": "12.2% (inactive)"}
{"smiles": "O[C@H]1CO[C@H]2[C@@H]1OC[C@@H]2Oc1ccc(Nc2nc(Nc3ccc(F)c(Cl)c3)ncc2F)cc1Cl", "growth": "110% (inactive)"}
{"smiles": "CCNCCNc1cc(-c2cccc(C(F)(F)F)c2)c(C#N)c2nc3ccccc3n12", "growth": "-97.2% (active)"}
{"smiles": "CN(C)CCN1C(=O)c2cccc3c(-c4ccc(-c5nc6c7ccccc7c7ccccc7c6[nH]5)cc4)ccc(c23)C1=O", "growth": "109% (inactive)"}
{"smiles": "CCOC(=O)c1c(C)nc2c(c1N)/C(=C/c1ccc(OC)cc1)C(=O)N2Cc1ccc(F)cc1", "growth": "9.64% (active)"}
{"smiles": "CSc1ccc(Cl)c(C(=O)Nc2sccc2C(N)=O)c1", "growth": "115% (inactive)"}
{"smiles": "CN1C[C@@H](c2ccc(Cl)cc2)[C@]2(NC(=S)N(c3ccc(F)c(Cl)c3)C2=O)[C@@]12C(=O)NC1C=CC(Cl)=C[C@H]12", "note": "(some centres undefined)", "growth": "80.7% (inactive)"}
{"smiles": "O=C(Nc1ccccc1)c1sc(-c2cccc(C(F)(F)F)c2)cc1O", "growth": "74.6% (inactive)"}
{"smiles": "NS(=O)(=O)c1cn(-c2ncnc3nc[nH]c23)ccc1=O", "growth": "82.2% (inactive)"}
{"smiles": "Nc1c(C(=O)c2ccccc2)nnc2ncnn12", "growth": "98% (inactive)"}
{"smiles": "CCCCCCCSc1ccc(C(=O)O)cc1", "growth": "102% (inactive)"}
